The list is not random: actives were taken first. Their share in the collection is about 0.92%.
Mtb betalactam – beta-lactam sensitization of Mtb H37Rv. AID 434955. inhibition, % at 25 µM. M. tuberculosis H37Rv growth with meropenem, percent inhibition. 330,000 compounds, 0.27% hits; call rule not given here;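 also: growth measured after seven days incubation then overnight dye step; 0% = bacteria only wells and 100% = bacteria with antibiotic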
FadD28 binding – M. tuberculosis FadD28 bisubstrate binding inhibition. inhibition, % at 12.5 µM. 360,000 compounds, 0.22% hits. FadD28 bisubstrate probe binding, fluorescence polarization; in the data active = inhibition above about 8.5%, passing the limit was not always enough; inconclusive = no clear call, values can overlap the other calls
Mtb hypoxia inh – Mtb hypoxia fluorescent reporter inhibition; M. tuberculosis hypoxia-regulated fluorescent reporter, fluorescence; fluorescence inhibition, % (no concentration beside the values); 300,000 compounds, 0.1% hits; AID 1159583; in the data active = fluorescence inhibition mostly above about 23%, no sharp cut-off; inactive = mostly below about 17%
Mtb UGM inh – blocks M. tuberculosis UGM enzyme; purified UGM, fluorescence polarization probe displacement; inhibition, % at 10 µM; 320,000 compounds, 0.06% hits; AID 504406; in the data active = inhibition above about 10%, passing the limit was not always enough; inconclusive = no clear call, values can overlap the other calls
Target sequence (P9WIQ1 whole entry, looked up): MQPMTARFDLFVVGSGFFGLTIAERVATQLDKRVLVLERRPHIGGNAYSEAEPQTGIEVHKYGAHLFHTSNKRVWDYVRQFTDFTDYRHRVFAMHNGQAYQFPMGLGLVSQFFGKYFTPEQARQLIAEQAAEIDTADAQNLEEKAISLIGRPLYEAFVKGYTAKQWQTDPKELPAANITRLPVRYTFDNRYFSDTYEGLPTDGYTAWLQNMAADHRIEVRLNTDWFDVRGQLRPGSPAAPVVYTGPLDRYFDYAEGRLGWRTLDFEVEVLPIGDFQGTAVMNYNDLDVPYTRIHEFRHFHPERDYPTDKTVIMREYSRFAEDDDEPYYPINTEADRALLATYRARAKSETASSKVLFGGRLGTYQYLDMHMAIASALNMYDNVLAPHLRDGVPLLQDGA
RecA splice inh – inhibitors of M. tuberculosis RecA intein splicing | P9WHJ3 | 290,000 compounds, 0.75% hits | inhibition, % (no concentration beside the values) | AID 2221 | cell-free RecA intein splicing, fluorescence; in the data active = inhibition above about 30%; inconclusive = no clear call, values can overlap the other calls;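 also: 0% = vehicle wells and 100% = reference inhibitor control wells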
Rv3671c inh – Rv3671c (M. tuberculosis) protease inhibition | P9WHR9 | inhibition, % at 5.96 µM | 320,000 compounds, 0.048% hits; in the data active = inhibition above about 38%;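 also: extracellular domain of Rv3671c used as enzyme; 0% = enzyme with DMSO and 100% = no enzyme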
The depositor's hits bear a star; u = inconclusive; x = no result shown; ! = not confirmed by another sample.

SMILES | Mtb betalactam | FadD28 binding | Mtb hypoxia inh | Mtb UGM inh | RecA splice inh | Rv3671c inh
O=C(C1=C(c2ccccc2)C(=O)c2ccccc2C1=O)c1ccccc1 | x | -1 | 7 | x | 36* | x
COc1ccccc1NC(=O)c1sc2nc(Cc3ccccc3)cc(C(F)(F)F)c2c1N | 0 | 1 | -1 | 30* | -110 | -2
O=S(=O)(Nc1cccnc1)c1cc(Cl)ccc1Cl | 5 | -1 | -2 | -1 | 1 | -3
O=C1C(Cl)=C(NCC2CCCO2)C(=O)N1c1ccccc1 (stereo not drawn) | -2 | -2 | 0 | 1 | 33* | 4
COc1ccc(-c2noc(-c3ccccc3C(=O)N3CCOCC3)n2)cc1 | -15 | 1 | 2 | 0 | 1 | 5
CCCCOc1ccc(C2C3CN(C(=O)OCC)CC=C3C(C#N)=C(N)C2(C#N)C#N)cc1OC (stereo not drawn) | 37 | -4 | 1 | 1 | 33* | 0
CCOC(=O)C1CCN(C(=O)C2CCN(c3ncnc4c3nc3n4CCCCC3)CC2)CC1 | 50 | 0 | -10 | 2 | -6 | 3
COc1ccc(NC(=O)CNc2ccccc2N2CCCC2=O)cc1S(=O)(=O)N1CCOCC1 | -7 | 10* | 9 | -2 | x | -4
COc1cc(OC)cc(-c2nnc(SCC(=O)N(C(C)C)C(C)C)o2)c1 | 3 | -3 | 6 | 2 | -1 | -1
CC(=O)Nc1ccc(NC2=CC(=O)c3ccccc3C2=O)cc1 | 0 | -3 | 10 | -2 | 23 | -7
Cc1cc(C(=O)COc2ccccc2C(N)=O)c(C)n1C | 0 | -2 | 5 | 0 | 1 | 9
CCOC(=O)C1=C(C)OC(=Cc2ccc(OC)cc2)C1=O | x | -1 | x | x | x | x
COc1cc(/C=C/c2cc[n+](C)cc2)ccc1OCC(=O)Nc1ccc(Cl)c(Cl)c1 | 97 | -39 | 16 | 2 | 40* | -7
Cc1c(C(=O)N2CCN(S(=O)(=O)c3cccs3)CC2)oc2ccc(F)cc12 | 5 | 0 | -6 | -1 | x | -8
CCCCN(C)CCNC(=O)Cn1c(=O)sc2ccccc21 | 0 | 0 | x | -1 | 2 | 6
Nc1c(C(=O)NCCCc2ccccc2)c2nc3ccccc3nc2n1Cc1cccs1 | -10 | -11 | -6 | 1 | 32* | -19
COc1ccc(-c2ccc3[nH]c4c(c3c2)CCN2C(=O)[C@@H]([C@H](C)O)[C@@H](N(C)C(=O)Nc3cc(Cl)cc(Cl)c3)C[C@@H]42)cc1 | x | 41* | x | x | x | x
O=C(NNC(=O)c1ccc([N+](=O)[O-])cc1)c1ccc(NS(=O)(=O)c2cccs2)cc1 | 79 | 19* | 9 | -2 | x | -7
COc1ccc(-c2c(C(=O)O)c(C(=O)O)c3n2CCC3)cc1 | 6 | 0 | 7 | 0 | 1 | 7
Cc1ccc(S(=O)(=O)/N=C2/NC(=O)/C(=C\c3cc(Br)cc(Br)c3O)S2)cc1 | 8 | 50* | 15 | -35 | 21 | x
COC1OC2O[C@@]3(C)CCC4C(C)CCC(C1C)[C@@]24OO3 (stereo partly drawn) | x | x | 90* | x | x | x
O=[N+]([O-])c1ccc(Nc2ccccc2)c2nonc12 | 89 | -1 | x | -3 | 9 | -2
O=C(O)c1ccc(-c2ccc(/C=C3\NC(=O)N(Cc4ccc(Cl)cc4)C3=O)o2)cc1Cl | x | 16* | 6 | x | -29 | x
Cc1oc2c(c1C(=O)c1ccccc1)C(=O)C(=O)c1ccccc1-2 | 14 | 0 | x | 0 | 12 | -48
O=C(O)c1ccc(-c2nc(-c3ccccc3)c(-c3cccs3)[nH]2)cc1 | 1 | 1 | 2 | -4 | -4 | 7
SMILES | Mtb betalactam | FadD28 binding | Mtb hypoxia inh | Mtb UGM inh | RecA splice inh | Rv3671c inh
Cc1c(C)c2c(C)[nH]nc2oc1=O | -10 | -3 | 3 | -2 | 2 | 2
CC(C)CC(NC(=O)CCl)c1ccccc1 (stereo not drawn) | 93 | 0 | 12 | 2 | 44* | 3
CCC(CC)NC(=O)COn1nnc2ccc(S(=O)(=O)N3CCOCC3)cc21 | -2 | -4 | -2 | 0 | -5 | 6
COc1ccc(CN2C(=O)NC(=O)/C(=C/c3ccc([N+](=O)[O-])s3)C2=O)cc1 | 99 | 33* | x | -2 | 12 | -9
Oc1c(Br)cc(Br)c(/C=N/n2c(-c3ccccc3)n[nH]c2=S)c1Br | 14 | 25* | x | 6 | 8 | -4
CC1CCCC(C)N1C(=O)COC(=O)c1cccnc1Cl (stereo not drawn) | -2 | -1 | 34* | 1 | x | 4
CC(=O)NC(Cc1ccccc1)C(=O)OCC(=O)c1ccccc1 (stereo not drawn) | -3 | -3 | 16 | 13* | 0 | -2
O=C1c2ccccc2C(Nc2ccc(S(=O)(=O)N3CCCCCC3)cc2)N1Cc1ccco1 (stereo not drawn) | 1 | -7 | -7 | 0 | 7 | 3
Cc1ccc(NC(=O)Nc2ccno2)cc1 | 1 | -1 | 89* | 4 | 0 | 7
O=C(CSC1=NS(=O)(=O)c2ccccc2N1)c1ccccc1 | -9 | -1 | -1 | 4 | -2 | -4
Cn1c2c(c(=O)n(C)c1=O)C(c1ccc(F)cc1)C(C#N)=C(N)O2 (stereo not drawn) | 0 | -2 | 3 | -2 | 2 | -1
CN(Cc1ccsc1)C(=O)CCc1nnc(CCCc2ccccc2)o1 | 7 | -2 | -1 | 1 | 0 | -8
CCOC(=O)c1c(CCl)nc2ccccc2c1-c1ccccc1 | 97 | -1 | x | -1 | 41* | 1
CC(NS(=O)(=O)c1cn(C)c(=O)n(C)c1=O)c1ccccc1 (stereo not drawn) | 5 | 0 | 0 | 1 | 1 | 2
CCCOC(=S)NC(=NS(=O)(=O)c1ccccc1)c1ccccc1 | x | x | -6 | x | x | x
COc1cc(/C=C2\SC(=O)N(Cc3ccc(Cl)cc3)C2=O)cc([N+](=O)[O-])c1O | x | 24* | -3 | x | x | x
COc1ccc(-c2cc(=O)[nH]c3ccccc23)cc1 | 3 | -2 | -5 | 11* | x | -6
O=C(c1ccc([N+](=O)[O-])o1)N1CCc2ccccc2C1 | 100 | -1 | 47* | -2 | 4 | 2
CCCCCCCOC(=O)c1ccc(OC(=O)c2cccnc2)cc1 | 3 | -4 | 5 | 0 | 64* | -3
Cc1ccc(Sc2ncnc3onc(C)c23)c(C)c1 | x | -4 | 6 | x | x | x
Nc1ccc2nc3c(=O)n(CCc4ccccc4)c(=O)[nH]c3nc2c1 | -5 | -1 | -3 | u | -189 | -24
O=C(Nc1ccc(S(=O)(=O)NC2=NCCCCC2)cc1)c1cccs1 | 0 | -1 | 30* | 0 | x | -2
COC(=O)c1c(-c2cccs2)csc1NC(=O)CN1CCOCC1 | 12 | -4 | 7 | 0 | 6 | -3
Cc1c(C(N)=O)c(-c2ccccc2)nn1-c1ccccc1 | -2 | -1 | 13 | 0 | -7 | -1
CC(C)(C)C1CCc2sc(-c3nnc(CCl)o3)cc2C1 (stereo not drawn) | 99 | -2 | 18 | -2 | 51* | -4
COc1ccc(N=Nc2c(C)[nH][nH]c2=O)cc1 | 5 | 1 | 11 | 1 | x | -15
Cc1ccc(C2=NC(=O)/C(=C/c3cc(O)c(O)c(Br)c3)S2)cc1 | x | 8.2* | 20 | x | x | x
CC1(C)CC(=O)C2=C(C1)c1c(ccc3ccccc13)NC2c1cc([N+](=O)[O-])cc([N+](=O)[O-])c1O (stereo not drawn) | -2 | 32* | 1 | 2 | 11 | 10
O=C(CN1CCCCCC1=O)OCc1ncc(-c2ccccc2)o1 | -8 | -1 | 9 | -1 | 1 | -3
CN(C)CCCNC(=O)C[C@H]1C[C@H](C(=O)N2CCCCC2)[C@@]2(C)c3[nH]c4ccc(Cl)cc4c3CCN2C1=O | x | -4 | -5 | x | x | x
